# Results filed as inconclusive are left out. Activity calls are given as the source filed them. Calls follow the shape of the dose curve; as a rule, active = well fitted inhibition curve with a large enough effect; inconclusive = small, poorly fitted or top-dose-only effect; inactive = flat fitted curve, though single readings scatter.
# Assay: qHTS for Inhibitors of Plasmodium falciparum (HB3) proliferation (AID 504318); also: nearly all actives have a fitted effect of over 60% in size;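 as to activity change, negative = inhibition: 0% = DMSO vehicle and -100% = artemisinin control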
# Conditions: P. falciparum HB3 in erythrocytes, SYBR Green DNA, 72 h; series mostly up to 7.21 µM; activity change, negative = inhibition: at the top concentration
# Excerpt: Plasmodium falciparum is a virulent malarial parasite that kills 1-2 million people worldwide each year. Malaria not only inflicts tremendous suffering and morbidity on the human population, but has dramatically influenced the course of civilization with profound sociological and economic implications (Shah, S. 2010). Transmitted by mosquitoes, the sporozoite form of the parasite enters the blood stream to infect hepatocytes, where they become merozoites that infect red blood cells (erythrocytes). Within erythrocytes, merozoites begin a […] cycle of growth and division, after which the parasite is released to infect new red blood cells. Gametocytes, which form within erythrocytes as well, circulate in the bloodstream and are ingested by the mosquito, thereby completing the life cycle (see CDC website). To profile malarial lines for differential chemical responses and to identify inhibitors of malarial growth, an assay that measures P. falciparum growth and replication within erythrocytes was employed. This assay uses a DNA binding fluorescent dye (SYBR Green) to detect parasite DNA following cell lysis. Because mature erythrocytes lack DNA, only Plasmodium-derived DNA is detected. The P. falciparum line cp250, derived from a malarial isolate from Cambodia, (Mu, J., et al. 2010) was added to the panel of lines, Dd2, HB3, 7G8 and GB4 in this study. Laboratory of Assay Development and Screening Technology [ADST] and NIH Chemical Genomics Center [NCGC] Boston University, Chemistry Department, Center for Chemical Methodology and Library Development [CMLD-BU] NIH National Institute of Allergy and Infectious Diseases [NIAID]
# ADST Assay Protocol Summary: The 1536-well SYBR Green viability assay was based on the method of Bennett et al (2004) and described previously in 1536-well format (Yuan J., et al. 2009). For screening 3 ul culture medium was dispensed into 1536 well black clear bottom plates (Aurora Biotechnologies) using a Multidrop Combi (Thermo Fisher Scientific Inc.), 23 nL compounds in DMSO were added by a pin transfer (Cleveland, P.H. and Koutz, P.J, 2005) using a pin tool-based delivery system (Kalypsys), and 5 ul of erythrocytes infected with P. falciparum one of five lines (cp250, Dd2, HB3, 7G8 or GB4, 0.3% parasitemia, 2.5% hematocrit final concentration) were added. The plates were incubated at 37C in a humidified incubator in 5% CO2 for 72 h, and 2 ul lysis buffer (20 mM Tris HCl, 10 mM EDTA, 0.16% saponin, 1.6% triton X, 10X SYBR Green I (supplied as 10,000X final concentration by Invitrogen) was added to each well. The plates were mixed for 25 sec with gentle shaking and incubated overnight at room temperature in the dark. The following morning, fluorescence intensity at 485(14) nm excitation and 535(25) nm emission wavelengths was measured on an EnVision (Perkin Elmer) plate reader. Plate reads were normalized relative to the control inhibitor (0.29 uM artemisinin) and vehicle (DMSO) wells present on each plate and then corrected by an algorithm using vehicle-only control plates at the beginning and end of the compound plate stack. References Shah, S. (2010). The Fever: how malaria has ruled humankind for 500,000 years. New York, Sarah Crichton Books. CDC web site, http://www.cdc.gov/malaria/about/biology/index.html Mu, J., Myers, R.A., Jiang, H., Liu, S., Ricklefs, S., Waisberg, M., Chotivanich, K., Wilairatana, P., Krudsood, S., White, N.J., et Plasmodium falciparum genome-wide scans for positive selection, recombination hot spots and resistance to antimalarial drugs Nature Genetics 2010, 42, pp 268-271 Bennett TN, Paguio, M., Gligorijevic, B., Seudieu, C., Kosar, A. D., Davidson, E., and Roepe, P. D. Novel, rapid, and inexpensive cell-based quantification of antimalarial drug efficacy Antimicrobial Agents Chemother. 2004, 48(5): pp 1807-10 Yuan J, Johnson RL, Huang RL, Wichterman J, Jiang HY, Hayton K, Fidock DA, Wellems TE, Inglese J, Austin CP, Su XZ. […]
# Potency is read from the fitted curve at half-maximal effect.
SMILES,"activity change, negative = inhibition",Potency
COc1ccc(-c2nc3c(c4c2C[C@H](c2ccccc2)OC4)CN(S(=O)(=O)c2ccc4c(c2)OCCN4C)CC3)c(C)c1,-6.73% (inactive),
COCCN1C(=O)N[C@@H](c2ccccc2)[C@H](C(=O)OC)[C@H]1C,-0.986% (inactive),
COC(=O)C1=C(C)N(CC2CC2)C(=O)N[C@H]1c1ccccc1,2.43% (inactive),
COC(=O)C1=C(C(=O)OC)[C@@H]2N(C)c3ccccc3[C@@]23C[C@@H](C(=O)OC)N(C(=O)C2CCC2)C3=N1,4.39% (inactive),
COCC(=O)N1CCc2nc(-c3ccc(OC)cc3C)c3c(c2C1)CO[C@@H](c1ccccc1)C3,-0.913% (inactive),
COC(=O)N[C@H](CC(C)=O)c1ccc(Cl)cc1,3.7% (inactive),
COC(=O)CCCC1=CC2=C(c3ccccc3)C(=O)C(C)(OC(=O)C3CCCC3)C(=O)C2=CN1CCc1ccccn1 (stereo not given),-10.3% (inactive),
COC/C=C/C1=CC2=CC(=O)C(C)(OC(=O)c3cnc4ccccc4n3)C(=O)C2=CN1Cc1ccccc1 (stereo not given),1.72% (inactive),
COC(=O)CCCC1=CC2=C(c3ccccc3)C(=O)C(C)(OC(=O)C3CCCC3)C(=O)C2=CN1CC1CC1 (stereo not given),-0.309% (inactive),
CCO[C@H](c1cc(OC)cc([N+](=O)[O-])c1OC)[C@H](C)C=CCC(=O)OC,-7.02% (inactive),
CCCCc1nc2c(c3c1C[C@H](C)OC3)CN(S(=O)(=O)c1ccc(C#N)cc1)CC2,-14.2% (inactive),
CCCCC1=CC2=C(c3ccco3)C(=O)C(C)(OC(=O)c3ccc(OC)cc3)C(=O)C2=CN1c1ccccc1 (stereo not given),-0.837% (inactive),
COC/C=C/C1=CC2=CC(=O)C(C)(OC(=O)c3cnc4ccccc4n3)C(=O)C2=CN1C1CC1 (stereo not given),-8.59% (inactive),
COCCN1C(=O)N[C@@H](c2ccco2)C(C(=O)OC)=C1C,-2.01% (inactive),
CC1(OC(=O)C2CCCC2)C(=O)C=C2C=C(c3ccsc3)N(CCCCO)C=C2C1=O (stereo not given),,inactive
CC[C@@H](C)CN1C(=O)N[C@@H](CCc2ccccc2)C(C(C)=O)=C1C,,inactive
C=CCN1C=C2C(=O)C(C)(OC(=O)C3CCCC3)C(=O)C(c3ccccc3)=C2C=C1CCCC(=O)OC (stereo not given),-6.53% (inactive),
CCCC[C@]12Cc3c(ccc4ccccc34)[C@H](O1)C1=C(O2)C(=O)c2ccccc2C1=O,,1.51 µM (active)
COC(=O)C1=C(C(=O)OC)[C@@H]2N(C)c3ccc(OC)cc3[C@@]23C[C@@H](C(=O)OC)N(C(=O)c2ccc(Br)cc2)C3=N1,-1.74% (inactive),
COC(=O)[C@@H]1[C@H](CCc2ccccc2)NC(=O)N(Cc2ccccc2)[C@H]1C,3.99% (inactive),

SMILES,"activity change, negative = inhibition",Potency
COC(=O)CCCC1=CC2=CC(=O)C(C)(OC(=O)c3cccs3)C(=O)C2=CN1Cc1ccc2c(c1)OCO2 (stereo not given),-7.32% (inactive),
COC(=O)N[C@H](C(C(=O)OC)=C(C)NCc1ccccc1)c1cccc(F)c1,3.61% (inactive),
COC(=O)CC1c2ccccc2C=C(C)N1C(=O)OC (stereo not given),,inactive
CCN1C(=O)N[C@@H](CCc2ccccc2)C(C(=O)OC)=C1C,-0.415% (inactive),
COc1ccc(NC(=O)N2CCc3nc(COc4ccccc4)c4c(c3C2)CO[C@@H](C)C4)cc1,,inactive
CC#CCN1c2ccccc2[C@]23C[C@@H](C(=O)OC)N=C2NC(C(=O)OC)=C(C(=O)OC)[C@H]13,3.98% (inactive),
CCCCC1=CC2=CC(=O)C(C)(OC(=O)CC)C(=O)C2=CN1C(CO)CO (stereo not given),1.91% (inactive),
C=CCN1c2ccccc2[C@]23C[C@@H](C(=O)OC)N(C(=O)CC(C)C)C2=NC(C(=O)OC)=C(C(=O)OC)[C@H]13,,inactive
CCN(CC)CCCN1C=C2C(=O)C(C)(OC(=O)C3CCCC3)C(=O)C(c3ccccc3)=C2C=C1CCCC(=O)OC (stereo not given),1.11% (inactive),
CCN1C(=O)N[C@@H](c2cccc(F)c2)C(C(=O)OC)=C1C,2.57% (inactive),
COCCN1C(=O)N[C@@H](c2cccc(C(F)(F)F)c2)[C@@H](C(=O)OC)[C@H]1C,,inactive
CCCCc1nc2c(c3c1C[C@H](C)OC3)CN(C(=O)COC)CC2,-0.543% (inactive),
COC(=O)CCC(=O)OC1(C)C(=O)C2=CN(CC(C)C)C(c3ccc(OC)cc3)=CC2=C(Br)C1=O (stereo not given),1.21% (inactive),
COC(=O)C1=C(C)N(Cc2ccccc2)C(=O)N[C@H]1c1ccc(Br)cc1,0.386% (inactive),
COC(=O)C1=C(C)N(Cc2ccccc2)C(=S)NC1c1cccc(F)c1 (stereo not given),-10.3% (inactive),
CC(=O)Nc1ccc(S(=O)(=O)N2CCc3nc(COc4ccccc4)c4c(c3C2)CO[C@@H](C)C4)cc1,-10.6% (inactive),
CCN(CC)CCCN1C=C2C(=O)C(C)(OC(=O)CCC(=O)OC)C(=O)C=C2C=C1C1CC1 (stereo not given),-0.686% (inactive),
C[C@H]1Cc2c(-c3ccccc3)nc3c(c2CO1)CN(C(=O)c1ccco1)CC3,-6.91% (inactive),
COC/C=C/C1=CC2=CC(=O)C(C)(OC(=O)c3cnc4ccccc4n3)C(=O)C2=CN1CCCOC(C)C (stereo not given),-0.155% (inactive),
CCN1C(=O)N[C@@H](CCc2ccccc2)[C@H](C(=O)OC)[C@H]1C,-0.679% (inactive),
